# Reference: PubChem BioAssay (EPA / NIEHS)
# Active and inactive are the calls of the source. How the source made its calls: active means hit-call score of the fitted dose curve at least 0.9, where 1 is the maximum; inactive means score below 0.9.
# Read-out: Apoptosis regulator Bcl-2 (Homo sapiens) (UniProt P10415)
# Test: LTEA_HepaRG_BCL2: Life Technologies and Expression Analysis (LTEA) Assay for Bcl-2 gene using HepaRG (AID 2283475)
# Settings: mRNA level, 48 h; actives raise or lower the signal
# Procedure, shortened: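 HepaRG, plated 48 h then switched to serum-free induction medium; dosed 48 h, 8 conc. (max 100 uM, half-log steps), duplicate, 0.5% DMSO. Lysis in RLT, RNA isolated, TaqMan qRT-PCR for BCL2; ACTB/GAPDH/POLR2A normalisation; bidirectional fit vs DMSO.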
# Chain of Caspase-3 (Homo sapiens) (P42574 whole entry, looked up): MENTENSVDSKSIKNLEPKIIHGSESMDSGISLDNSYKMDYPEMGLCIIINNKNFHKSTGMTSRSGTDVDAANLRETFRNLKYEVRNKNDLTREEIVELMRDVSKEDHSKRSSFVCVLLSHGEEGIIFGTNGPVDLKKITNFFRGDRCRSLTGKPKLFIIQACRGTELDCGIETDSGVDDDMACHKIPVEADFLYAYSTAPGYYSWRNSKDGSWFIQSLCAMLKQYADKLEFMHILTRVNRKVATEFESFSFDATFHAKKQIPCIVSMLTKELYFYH
# Chain of Apoptosis regulator Bcl-2 (Homo sapiens) (P10415 whole entry, looked up): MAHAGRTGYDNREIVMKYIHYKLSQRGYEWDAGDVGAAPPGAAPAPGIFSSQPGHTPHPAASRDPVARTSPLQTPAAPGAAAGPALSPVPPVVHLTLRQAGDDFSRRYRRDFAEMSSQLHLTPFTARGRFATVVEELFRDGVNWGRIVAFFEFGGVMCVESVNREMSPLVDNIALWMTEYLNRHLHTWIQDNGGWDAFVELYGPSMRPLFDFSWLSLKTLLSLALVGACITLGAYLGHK
Compound,outcome,AC50
Cc1cc(Cc2ccc(N)c(C)c2)ccc1N,inactive,
O=C(O)CC(O)(CC(=O)O)C(=O)O,inactive,
CN(C)C(=O)NC1(c2ccccc2)CCN(CCC[C@]2(c3ccc(Cl)c(Cl)c3)CCCN(C(=O)c3ccccc3)C2)CC1,inactive,
CC(=O)OC1CC(C)OC(C)O1 (configuration not stated),inactive,
NCCOCCOCCN,inactive,
CCN(CC)CCOc1ccc(C(=C(Cl)c2ccccc2)c2ccccc2)cc1,inactive,
CCCCC(CC)COP(=O)(OCC(CC)CCCC)OCC(CC)CCCC (configuration not stated),inactive,
C/C=C/c1ccc(OC)cc1,inactive,
CCc1nc(N)nc(N)c1-c1ccc(Cl)cc1,,50 µM (active)
Cn1cnc2c1c(=O)[nH]c(=O)n2C,inactive,
CC(=O)[C@@]1(O)CC[C@H]2[C@@H]3CCC4=CC(=O)CC[C@]4(C)[C@H]3CC[C@@]21C,inactive,
Cc1cn([C@H]2C=C[C@@H](CO)O2)c(=O)[nH]c1=O,inactive,

# Read-out: Bcl-2 (BID) gene, BID (gene 637)
# Test: LTEA_HepaRG_BID: Life Technologies and Expression Analysis (LTEA) Assay for Bcl-2 (BID) gene using HepaRG (AID 2283476)
# Settings: mRNA level, 48 h; actives raise or lower the signal
# Procedure, shortened: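 Transcript levels of BID, measured by qRT-PCR and normalized to three housekeeping genes, were fitted bidirectionally against DMSO controls. Cells were HepaRG, dosed 48 h at up to 100 uM.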
Compound,outcome,AC50
CC(=O)OCC(COC(C)=O)OC(C)=O,inactive,
CCCC(=O)O,inactive,
Cc1cc(Cc2ccc(N)c(C)c2)ccc1N,inactive,
CCCCC(CC)CO (configuration not stated),inactive,
CC1(C)C(=O)NC(=O)N1CO,inactive,
O=C(O)CC(O)(CC(=O)O)C(=O)O,inactive,
CCCCCCC(CCCCCCCCCCC(=O)OCC(COC(C)=O)OC(C)=O)OC(C)=O (configuration not stated),inactive,
NC1CCCCC1,inactive,
CC(C)(O)c1ccc(CNC(=O)c2cccnc2Oc2ccc(F)cc2)cc1,inactive,
C=CCCCCCCCCCCCC,inactive,
CC(C)OC(=O)C(C)(C)Oc1ccc(C(=O)c2ccc(Cl)cc2)cc1,,0.0422 µM (active)
O=C(Oc1ccccc1)c1cccc(C(=O)Oc2ccccc2)c1,inactive,
CN(C)C(=O)NC1(c2ccccc2)CCN(CCC[C@]2(c3ccc(Cl)c(Cl)c3)CCCN(C(=O)c3ccccc3)C2)CC1,inactive,
O=C1OC(c2ccc(O)cc2)(c2ccc(O)cc2)c2ccccc21,inactive,
CC(=O)OC1CC(C)OC(C)O1 (configuration not stated),inactive,
O=C(O)c1cccnc1,inactive,
NCCOCCOCCN,inactive,
O=C1O[C@H]([C@H](O)CO)C(O)=C1O,inactive,
CCN(CC)CCOc1ccc(C(=C(Cl)c2ccccc2)c2ccccc2)cc1,inactive,
CCCCC(CC)COP(=O)(OCC(CC)CCCC)OCC(CC)CCCC (configuration not stated),inactive,
CC(=O)CC(c1ccccc1)c1c(O)c2ccccc2oc1=O (configuration not stated),inactive,
C/C=C/c1ccc(OC)cc1,inactive,
O=C(O)c1[nH]n(-c2ccc(S(=O)(=O)O)cc2)c(=O)c1N=Nc1ccc(S(=O)(=O)O)cc1,inactive,
Oc1ccc(O)cc1,inactive,
CC(C)c1cccc(C(C)C)c1,inactive,
NC=O,inactive,
CCc1nc(N)nc(N)c1-c1ccc(Cl)cc1,inactive,
Cn1cnc2c1c(=O)[nH]c(=O)n2C,inactive,
CC(=O)[C@@]1(O)CC[C@H]2[C@@H]3CCC4=CC(=O)CC[C@]4(C)[C@H]3CC[C@@]21C,inactive,
Cc1cn([C@H]2C=C[C@@H](CO)O2)c(=O)[nH]c1=O,inactive,

# Read-out: Caspase-3 (Homo sapiens) (UniProt P42574)
# Test: LTEA_HepaRG_CASP3: Life Technologies and Expression Analysis (LTEA) Assay for cysteine-aspartic acid protease (CASP3) using HepaRG (AID 2283477)
# Settings: mRNA level, 48 h; actives raise or lower the signal
# Procedure, shortened: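 Differentiated human HepaRG cells in serum-free induction medium were exposed 48 h to 8-point half-log concentrations from 100 uM (0.5% DMSO vehicle). CASP3 mRNA was measured by qRT-PCR, normalised to ACTB, GAPDH and POLR2A, with bidirectional fitting against DMSO.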
row,Compound,outcome
1,CC(=O)OCC(COC(C)=O)OC(C)=O,inactive
2,CCCC(=O)O,inactive
3,Cc1cc(Cc2ccc(N)c(C)c2)ccc1N,inactive
4,CCCCC(CC)CO (configuration not stated),inactive
5,CC1(C)C(=O)NC(=O)N1CO,inactive
6,O=C(O)CC(O)(CC(=O)O)C(=O)O,inactive
7,CCCCCCC(CCCCCCCCCCC(=O)OCC(COC(C)=O)OC(C)=O)OC(C)=O (configuration not stated),inactive
8,NC1CCCCC1,inactive
9,CC(C)(O)c1ccc(CNC(=O)c2cccnc2Oc2ccc(F)cc2)cc1,inactive
10,C=CCCCCCCCCCCCC,inactive
11,CC(C)OC(=O)C(C)(C)Oc1ccc(C(=O)c2ccc(Cl)cc2)cc1,inactive
12,O=C(Oc1ccccc1)c1cccc(C(=O)Oc2ccccc2)c1,inactive
13,CN(C)C(=O)NC1(c2ccccc2)CCN(CCC[C@]2(c3ccc(Cl)c(Cl)c3)CCCN(C(=O)c3ccccc3)C2)CC1,inactive
14,O=C1OC(c2ccc(O)cc2)(c2ccc(O)cc2)c2ccccc21,inactive
15,CC(=O)OC1CC(C)OC(C)O1 (configuration not stated),inactive
16,O=C(O)c1cccnc1,inactive
17,NCCOCCOCCN,inactive
18,O=C1O[C@H]([C@H](O)CO)C(O)=C1O,inactive
19,CCN(CC)CCOc1ccc(C(=C(Cl)c2ccccc2)c2ccccc2)cc1,inactive
20,CCCCC(CC)COP(=O)(OCC(CC)CCCC)OCC(CC)CCCC (configuration not stated),inactive
21,CC(=O)CC(c1ccccc1)c1c(O)c2ccccc2oc1=O (configuration not stated),inactive
22,C/C=C/c1ccc(OC)cc1,inactive
23,O=C(O)c1[nH]n(-c2ccc(S(=O)(=O)O)cc2)c(=O)c1N=Nc1ccc(S(=O)(=O)O)cc1,inactive
24,Oc1ccc(O)cc1,inactive
25,CC(C)c1cccc(C(C)C)c1,inactive
26,NC=O,inactive
27,CCc1nc(N)nc(N)c1-c1ccc(Cl)cc1,inactive
28,Cn1cnc2c1c(=O)[nH]c(=O)n2C,inactive
29,CC(=O)[C@@]1(O)CC[C@H]2[C@@H]3CCC4=CC(=O)CC[C@]4(C)[C@H]3CC[C@@]21C,inactive
30,Cc1cn([C@H]2C=C[C@@H](CO)O2)c(=O)[nH]c1=O,inactive
